Molecular target: Albumin (Bos taurus) (UniProt P02769)
Experiment: bovine serum albumin binders on microarray, profiling panel, artefact control for SMM control protein annotation, biochemical, small-molecule microarray, Alexa647 label, 635/667 nm fluorescence (AID 1118);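 further: score merges 667 nm emission intensity and signal-to-noise per printed compound spot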
Details: BSA-A647 binding, fluorescence 635 nm, higher = more signal

Albumin (Bos taurus), sequence (P02769 whole entry, looked up): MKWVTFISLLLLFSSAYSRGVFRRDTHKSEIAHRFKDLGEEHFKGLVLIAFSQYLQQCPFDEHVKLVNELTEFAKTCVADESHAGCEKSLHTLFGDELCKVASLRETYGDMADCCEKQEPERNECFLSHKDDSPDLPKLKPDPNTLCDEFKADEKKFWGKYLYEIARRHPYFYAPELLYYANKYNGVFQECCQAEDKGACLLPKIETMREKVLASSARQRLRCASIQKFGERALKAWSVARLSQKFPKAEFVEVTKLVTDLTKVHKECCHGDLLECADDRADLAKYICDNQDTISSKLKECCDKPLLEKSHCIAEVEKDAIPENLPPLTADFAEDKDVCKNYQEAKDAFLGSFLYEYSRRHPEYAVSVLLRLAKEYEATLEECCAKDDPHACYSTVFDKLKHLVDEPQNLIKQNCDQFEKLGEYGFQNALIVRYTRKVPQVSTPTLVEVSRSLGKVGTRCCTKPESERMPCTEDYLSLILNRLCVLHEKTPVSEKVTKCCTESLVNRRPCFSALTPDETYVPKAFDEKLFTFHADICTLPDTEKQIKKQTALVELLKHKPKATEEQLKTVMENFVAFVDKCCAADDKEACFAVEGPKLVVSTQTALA

Compound	composite z-score
COc1ccc(CCN2C(=O)[C@@]3(c4ccc([N+](=O)[O-])cc4)CC(=O)N(CC45CC6CC(CC(C6)C4)C5)[C@@H]3c3ccc(CO)cc32)cc1	-0.181
C=CCN1C(=O)[C@@]2(Cc3ccccc3)N=C(c3ccc(OCCCO)cc3)O[C@H]2c2ccccc21	0.174
CN1CCC(CCCO)=CC1C1CC1 (configuration not stated)	-0.958
CC(C)N1CC=CC23O[C@@H]4/C=C\CCCOC(=O)C4[C@H]2C(=O)N(CCCCCO)[C@@H]3C1=O (some centres not stated)	-1.71
COCCOC(=O)N1C(=O)[C@@]2(c3cc(C#CCC(C(=O)OC)C(=O)OC)ccc31)[C@H](C(=O)N1CCN(c3ncccn3)CC1)[C@H]1C(=O)O[C@H](c3ccccc3)[C@H](c3ccccc3)N1[C@@H]2c1ccc(O)cc1	0.752
CCC(=O)[C@]12O[C@@]3([C@@H]4C(=O)OCC[C@@H]41)N(Cc1ccccc1)C(C)=C(C(=O)OC)[C@@H](c1ccccc1)N3C2=O	0.226
COC(=O)[C@@]1(Cc2ccc(OC)cc2)[C@H]2c3cc(C(=O)N(C)C)n(Cc4ccc(C)c(F)c4F)c3C[C@H]2CN1C(=O)c1ccccc1	0.856
COc1cc(CO)cc(I)c1O[C@H]1C=C(C(=O)NCCO)C[C@@H](NCCc2c[nH]c3ccccc23)[C@@H]1O	0.544
Cc1ccc(N2C(=O)c3ccccc3[C@](C)(C(=O)O)[C@@H]2c2ccc(CO)cc2)nc1	-1.29
COC(=O)[C@@]1(Cc2ccccc2)[C@H]2c3cc(C(=O)N4CCCC4)n(CCN4CNCC4=O)c3C[C@H]2CN1C(=O)c1ccccc1	0.963
CO[C@@H]1COC(=O)[C@H](C)NC(=O)CC=C[C@@H](C)[C@H](OC)COC(=O)[C@H](C)NC(=O)CC=C[C@H]1C	-0.406
C=C(COC)/C(=C/C[C@@H](OC(C)=O)c1cccc(OCCO)c1)c1cc(C(=O)OC)ccc1OC	-0.458
CCOC(=O)C[C@H]1[C@H](OC(=O)c2ccccc2-c2ccccc2)[C@@H](NC(=O)c2ccc(-c3ccccc3)cc2)c2cc(OCCCO)ccc2N1C(=O)Cc1ccc(OC)cc1	0.0867
[N-]=[N+]=NCc1ccccc1C[C@]1(C(=O)N2CCCCC2)N=C(c2ccc(OCCCO)cc2)O[C@H]1c1ccccc1CN=[N+]=[N-]	0.899
CO[C@H]1COC(=O)[C@@H](OCc2ccccc2)C=C[C@H](C)[C@@H](OC)COC(=O)[C@H](OCc2ccccc2)C=C[C@@H]1C	-0.695
COCCOC(=O)N1C(=O)[C@@]2(c3cc(C#CCNC(N)=O)ccc31)[C@H](c1ccc(OCCO)cc1)N1[C@H](c3ccccc3)[C@H](c3ccccc3)OC(=O)[C@H]1[C@@H]2C(=O)Nc1nc2ccccc2s1	-0.76
CCOC(=O)C1=CC[C@@H](c2ccc(-c3ccc(OCc4ccccc4)cc3)c(OC)c2)N(S(=O)(=O)c2ccc(C)cc2)[C@H]1c1ccccc1	0.713
Cc1ccc(S[C@]2(C(=O)O)CC(=O)N(Cc3ccccc3)[C@@H]2c2ccc(CO)cc2)cc1	-0.0554
Cc1ccc(S[C@]2(C(=O)NC(C)C)CC(=O)N(Cc3cc(C(F)(F)F)cc(C(F)(F)F)c3)[C@@H]2c2ccc(CO)cc2I)cc1	-1.25
CO[C@@H]1COC(=O)[C@H](COCc2ccccc2)NC(=O)CC=C[C@@H](C)[C@H](OC)COC(=O)[C@H](COCc2ccccc2)NC(=O)CC=C[C@H]1C	-0.711
CCC1=C2CN(Cc3ccccc3Br)[C@@H]([C@@H](O)Cc3ccccc3)C2C=CCC1 (some centres not stated)	0.714
COCCOC(=O)N1C(=O)[C@@]2(c3cc(C#CCC(C(=O)OC)C(=O)OC)ccc31)[C@H](c1ccccc1OCCO)N1[C@H](c3ccccc3)[C@H](c3ccccc3)OC(=O)[C@H]1[C@@H]2C(=O)N1CCCCCCC1	-0.0742
CO[C@@H]1COC(=O)[C@@H]2CCCN2C(=O)CC=C[C@@H](C)[C@H](OC)COC(=O)[C@@H]2CCCN2C(=O)CC=C[C@H]1C	-1.36
C=C(COC)/C(=C/C[C@H](OC(C)=O)c1ccc(OCCO)cc1)c1cnc2ccccc2c1	0.0916
CC(=O)Nc1ccc([C@H]2[C@H](C)CC[C@H]3C(=O)N4[C@@H](CC[C@@H](C)[C@@H]4c4ccc(NC(C)=O)cc4)C(=O)N32)cc1	0.626
CN(C)CCCC[C@@H]1NC(=O)[C@@H]2C[C@H](C(=O)O)[C@H](c3ccc(O)cc3)N2C1=O	-1.07
C[C@@H]1CC[C@H]2C(=O)N3[C@@H](CC[C@@H](C)[C@@H]3c3cccc(N4CCOCC4)c3)C(=O)N2[C@H]1c1cccc(Br)c1	0.718

— PubChem BioAssay
